Screening results: PubChem, National Center for Advancing Translational Sciences (NCATS)
mIDH1 inhibitor = qHTS for Inhibitors of mutant isocitrate dehydrogenase 1 (IDH1): qHTS; Isocitrate dehydrogenase [NADP] cytoplasmic (Homo sapiens), O75874; IDH1-R132H enzyme, NADPH consumption, diaphorase/resazurin fluorescence; Potency, µM (series often up to 76.6 µM), most hits filed as inhibitors; actives 0.093% (n = 390,000); AID 602179, 2012; further: nearly all actives have a fitted effect of over 65% in size
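IDH1-R132H (0.5 ug/mL) preincubated 30 min with compound, then NADPH (0.016 mM) and alpha-KG (2 mM) added; 80 min at RT, pH 7.5. Remaining NADPH coupled via diaphorase/resazurin to fluorescence (540/590 nm); concentration-response curves normalized to no-enzyme control.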
TrxR1 substrate = qHTS Assay for Substrates of Mammalian Selenoprotein Thioredoxin Reductase 1 (TrxR1): qHTS; purified TrxR1 substrate turnover, NADPH consumption readout; Thioredoxin reductase 1, cytoplasmic (Rattus norvegicus), O89049; actives 0.01% (n = 390,000); Potency, µM (top dose mostly 114 µM); AID 588456, 2011; further: nearly all actives have a fitted effect of over 50% in size
Target sequence (O89049 whole entry, looked up): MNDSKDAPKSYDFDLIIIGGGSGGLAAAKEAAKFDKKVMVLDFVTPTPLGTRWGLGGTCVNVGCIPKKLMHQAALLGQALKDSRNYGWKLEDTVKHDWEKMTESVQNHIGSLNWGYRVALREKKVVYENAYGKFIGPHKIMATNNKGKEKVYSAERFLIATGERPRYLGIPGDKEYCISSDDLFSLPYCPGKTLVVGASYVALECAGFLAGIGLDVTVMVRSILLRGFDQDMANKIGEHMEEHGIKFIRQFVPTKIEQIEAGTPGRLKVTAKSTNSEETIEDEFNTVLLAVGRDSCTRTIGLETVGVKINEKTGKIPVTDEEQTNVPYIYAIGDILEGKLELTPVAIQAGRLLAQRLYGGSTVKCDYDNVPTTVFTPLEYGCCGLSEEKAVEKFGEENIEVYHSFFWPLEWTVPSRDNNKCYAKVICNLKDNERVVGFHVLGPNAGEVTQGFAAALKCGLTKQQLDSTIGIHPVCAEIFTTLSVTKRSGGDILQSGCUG
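Rat TrxR1, dispensed at 90 nM, was prereduced with 400 uM NADPH (final) for 5 min at ~22 deg C, then incubated with compound 15 min before 400 uM selenite. A first-read NADPH fluorescence drop versus no-compound background flagged substrates.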
GLS inhibitor = qHTS for Inhibitors of Glutaminase (GLS) | Glutaminase kidney isoform, mitochondrial (Homo sapiens), O94925 | actives 0.21% (n = 410,000) | AID 624170, 2012 | Potency, µM (highest dose often 45.5 µM), usual class: inhibitors | GLS enzymatic activity, qHTS titration
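Enzyme dispensed in phosphate buffer (45 mM, pH 8.2, 0.02% Tween-20), compounds pinned in, then 1 mM L-glutamine solution and the glutamate oxidase–HRP–Amplex Red mix added; fluorescence read immediately and again after 30 min at room temperature.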
TrxR1 inh = qHTS Assay for Inhibitors of Mammalian Selenoprotein Thioredoxin Reductase 1 (TrxR1): qHTS | Thioredoxin reductase 1, cytoplasmic (Rattus norvegicus), O89049 | recombinant rTrxR1, NADPH fluorescence consumption, selenite substrate | Potency, µM (doses to about 114 µM), usual class: inhibitors | actives 1% (n = 390,000); further: nearly all actives have a fitted effect of over 65% in size
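Rat TrxR1 (90 nM in the dispensed reagent) was pre-reduced with 400 uM NADPH for 5 min at room temperature, then incubated with compound for 15 min. After 400 uM selenite was added, NADPH fluorescence (Ex 340/Em 450 nm) was followed for 8 min.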
Hits are given with their value; [ ] = remark or other dose. Most compounds without a hit are left out; they make up all but 1.2% or so of the library. The call rests on the fitted dose curve; in most records, active means well fitted curve in the direction sought with a large enough effect; inconclusive means small, poorly fitted or top-dose-only effect, or another doubt; inactive means no such curve, though single readings can be large; an effect the other way counts as inactive or inconclusive.

CCn1nc([N+](=O)[O-])c(C(C#N)c2nc3cc(C(F)(F)F)ccc3s2)c(Cl)c1=O (stereo not drawn) was read as mIDH1 inhibitor inactive, TrxR1 substrate inactive, GLS inhibitor inactive and TrxR1 inh 31.6µM.
`COc1cccc(N(CC(=O)NCCSCc2ccco2)S(=O)(=O)c2ccccc2)c1` gave mIDH1 inhibitor inactive, TrxR1 substrate inactive, GLS inhibitor inactive and TrxR1 inh inactive.
Screening CS(=O)(=O)N1CCN(c2nc(-c3cccs3)nc3ccccc23)CC1 returned TrxR1 substrate inactive and TrxR1 inh inactive.
Screening C[N+](C)(C)c1ccc(/C=N/Nc2nc(Cl)c(C#N)c(Cl)c2Cl)cc1 returned mIDH1 inhibitor inactive, TrxR1 substrate inactive, GLS inhibitor inactive and TrxR1 inh 70.8µM.
For CC(=O)N(C)c1ccc(N=Cc2cc3c(cc2[N+](=O)[O-])OCO3)cc1 the results were mIDH1 inhibitor inactive, TrxR1 substrate inactive, GLS inhibitor inactive and TrxR1 inh inactive.
Screening O=[N+]([O-])c1ccc(-c2ccn[nH]2)o1 returned mIDH1 inhibitor inactive, TrxR1 substrate inactive, GLS inhibitor inactive and TrxR1 inh 3.5µM.
Screening Cc1ccccc1OCC(=O)Nc1cc(C)c(O)c(-c2nc3ccccc3o2)c1 returned TrxR1 substrate inactive and TrxR1 inh inactive.
Nc1ccc2c(O)cc(S(=O)(=O)O)cc2c1 was read as mIDH1 inhibitor inactive, TrxR1 substrate inactive, GLS inhibitor 4µM and TrxR1 inh inconclusive.
`CCOC(=O)/C=C1\CN(Cc2ccc(OC)cc2)S(=O)(=O)c2ccc(C(F)(F)F)cc21` gave TrxR1 substrate inactive and TrxR1 inh 25µM.
`Cc1ccc(NC(=O)CCSCCC(=O)Nc2ccc(C)c(C)c2)cc1C` gave mIDH1 inhibitor inactive, TrxR1 substrate inactive, GLS inhibitor inactive and TrxR1 inh inactive.
For CC(=O)O[C@H]1C[C@@H]2CC[C@@H]3[C@H](CC[C@]4(C)[C@H](OC(C)=O)[C@@H](N5CC[N+](C)(C)CC5)C[C@@H]34)[C@@]2(C)C[C@@H]1N1CC[N+](C)(C)CC1 the results were GLS inhibitor inactive.
Cc1ccc(/C=N/n2c(-c3ccccc3)csc2=S)cc1 was read as GLS inhibitor inactive.
Cc1cc([N+](=O)[O-])ccc1NC(=O)c1cc2ccccc2o1 was read as mIDH1 inhibitor inactive, TrxR1 substrate inactive, GLS inhibitor inactive and TrxR1 inh inactive.
`O=C1C=CC(=O)N1c1ccccc1N1C(=O)C=CC1=O` gave mIDH1 inhibitor inactive, TrxR1 substrate inactive, GLS inhibitor inconclusive and TrxR1 inh 0.316µM.
For COc1ccccc1OCc1cc(C(=O)N(C)CCC2CCOCC2)no1 the results were mIDH1 inhibitor inactive and GLS inhibitor inactive.
`CCOC(=O)c1cc(-c2ccc(/C=C3/C(=O)NC(=O)C(C#N)=C3C)o2)ccc1Cl` gave mIDH1 inhibitor inactive, TrxR1 substrate inactive, GLS inhibitor inactive and TrxR1 inh 10µM.
For CC(C)c1ccc(NC(=O)C2CCCN2S(=O)(=O)c2ccc3nc(-c4ccccc4)[nH]c3c2)cc1 (stereo not drawn) the results were mIDH1 inhibitor inactive, TrxR1 substrate inactive, GLS inhibitor inactive and TrxR1 inh inactive.
For Cc1nn(-c2ccccc2)c(Cl)c1/C=N/Nc1ccc(Cl)c(C(=O)O)c1 the results were mIDH1 inhibitor inactive, TrxR1 substrate inactive, GLS inhibitor 15.8µM and TrxR1 inh inactive.
COc1ccc(/C=C2/Sc3ccc(C(=O)N4CCOCC4)cc3NC2=O)cc1OC was read as mIDH1 inhibitor inactive, TrxR1 substrate inactive, GLS inhibitor inactive and TrxR1 inh inactive.
Screening COc1ccccc1Nc1nn2c(=O)c3ccc(C(=O)NCCc4ccccc4)cc3nc2s1 returned mIDH1 inhibitor inactive, TrxR1 substrate inactive, GLS inhibitor inactive and TrxR1 inh inactive.
For CN1CCN(C2=C(Cl)C(=O)N(c3cccc(Cl)c3)C2=O)CC1 the results were mIDH1 inhibitor inactive, TrxR1 substrate inactive, GLS inhibitor inactive and TrxR1 inh inconclusive.
COc1ccccc1NC(=O)c1nc(S(=O)(=O)Cc2ccccc2)ncc1Cl was read as mIDH1 inhibitor inactive, TrxR1 substrate inactive, GLS inhibitor inconclusive and TrxR1 inh 3.5µM.
For Cc1ccc(S(=O)(=O)/N=C(/Nc2ccccc2C)c2ccccc2)cc1 the results were mIDH1 inhibitor inactive, TrxR1 substrate inactive, GLS inhibitor inactive and TrxR1 inh inactive.
For O=C(Nc1ccccc1)C1=C(c2ccccc2)S(=O)(=O)CCS1(=O)=O the results were mIDH1 inhibitor inactive, TrxR1 substrate inactive, GLS inhibitor inactive and TrxR1 inh 0.22µM.
Cc1ccccc1N1C(=O)CC(Sc2nnc(-c3ccccc3)o2)C1=O (stereo not drawn) was read as mIDH1 inhibitor inactive, TrxR1 substrate inactive, GLS inhibitor inactive and TrxR1 inh inconclusive.
`COc1ccc(/C=C2\C(=O)N(c3c(Cl)cc(Cl)cc3Cl)N=C2NC(=O)c2cccc([N+](=O)[O-])c2)cc1` gave mIDH1 inhibitor inactive, TrxR1 substrate inactive, GLS inhibitor inactive and TrxR1 inh 4.5µM.
Cc1cc(NS(=O)(=O)c2ccc(NC(=O)/C=C/c3ccc(C)o3)cc2)nc(C)n1 was read as mIDH1 inhibitor inactive, TrxR1 substrate inactive, GLS inhibitor 10µM and TrxR1 inh 28µM.
For CCN(CC)C(=O)OCCc1cc2ccccc2c(=O)o1 the results were mIDH1 inhibitor inactive, TrxR1 substrate inactive, GLS inhibitor inactive and TrxR1 inh 39.8µM.
`Cc1ccc(CNC(=O)CCCN2C(=O)COc3ccc(C)cc32)cc1` gave mIDH1 inhibitor inactive, TrxR1 substrate inactive, GLS inhibitor inactive and TrxR1 inh inactive.
For CC(C)C(C(=O)O)N1C(=O)/C(=C/C=C/c2ccco2)SC1=S (stereo not drawn) the results were mIDH1 inhibitor inactive, TrxR1 substrate inconclusive, GLS inhibitor inconclusive and TrxR1 inh 32µM.
For CCOC(=O)c1[nH]c(=O)[nH]c1COC(=O)c1cc2ccccc2o1 the results were mIDH1 inhibitor inactive, TrxR1 substrate inactive, GLS inhibitor inactive and TrxR1 inh 3.16µM.
Screening Nc1nonc1-c1nc2ccccc2n1Cc1ccc(Br)cc1 returned mIDH1 inhibitor inactive, TrxR1 substrate inactive, GLS inhibitor inactive and TrxR1 inh inactive.
`CC(Sc1nc2ccccc2s1)C(=O)N(C)Cc1ccccc1` (stereo not drawn) gave mIDH1 inhibitor inactive, TrxR1 substrate inactive[0.0914 µM], GLS inhibitor inactive and TrxR1 inh inactive.
For CCc1ccc(S(=O)(=O)/N=C2\C=C(Nc3ccc(O)cc3)C(=O)c3ccccc32)cc1 the results were mIDH1 inhibitor inactive, TrxR1 substrate inactive, GLS inhibitor 4.47µM and TrxR1 inh inactive.
